Reference: the supplement of paper PMC3545927
The other results are listed elsewhere or left out. The hit rate among all sequences tested is not known here.

Target: furin, P09958
Assay: furin cleavage Z-score vs untreated control; higher = more cleavage, active = 3.5 or more, inactive = 1 or less, 8 variable residues between constant flanks
Procedure, shortened: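 Purified furin cleaved 8-mer peptides that were fused to a cDNA oligonucleotide and held on magnetic beads by their N-terminus. Each 0.01 ml reaction used a 1:10 enzyme:substrate ratio in 50 mM HEPES pH 7.5 with CaCl2 and NaCl and ran 7.5, 15 or 30 min. Released DNA was adapter-tagged by PCR and sequenced, and read counts gave abundance. The cleavage Z-score came from log counts against furin-free reactions, lowess-adjusted and scaled by median absolute deviation.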

Sequence of furin, P09958 (P09958 whole entry): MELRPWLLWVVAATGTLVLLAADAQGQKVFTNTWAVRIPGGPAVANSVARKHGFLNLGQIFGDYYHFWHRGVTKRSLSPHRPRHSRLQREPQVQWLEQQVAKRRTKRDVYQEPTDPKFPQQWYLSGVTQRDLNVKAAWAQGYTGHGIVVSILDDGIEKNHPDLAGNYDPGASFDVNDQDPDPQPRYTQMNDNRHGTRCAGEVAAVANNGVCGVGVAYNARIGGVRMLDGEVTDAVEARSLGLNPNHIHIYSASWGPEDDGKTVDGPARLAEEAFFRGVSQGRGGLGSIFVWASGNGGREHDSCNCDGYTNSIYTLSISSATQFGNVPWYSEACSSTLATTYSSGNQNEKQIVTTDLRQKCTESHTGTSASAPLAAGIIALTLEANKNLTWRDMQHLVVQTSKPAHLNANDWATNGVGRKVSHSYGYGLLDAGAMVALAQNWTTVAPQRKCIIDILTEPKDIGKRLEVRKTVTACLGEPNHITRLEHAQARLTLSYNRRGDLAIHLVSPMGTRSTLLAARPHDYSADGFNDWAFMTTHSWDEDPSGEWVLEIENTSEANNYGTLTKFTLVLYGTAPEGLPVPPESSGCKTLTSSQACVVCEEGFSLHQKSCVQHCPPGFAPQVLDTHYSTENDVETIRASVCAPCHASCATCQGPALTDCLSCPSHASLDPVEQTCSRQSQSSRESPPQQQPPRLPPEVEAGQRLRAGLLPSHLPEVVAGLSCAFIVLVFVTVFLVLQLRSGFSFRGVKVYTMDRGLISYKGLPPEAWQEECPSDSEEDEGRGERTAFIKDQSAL

B1: HC1911 (peptide)
chain: CATTPCSGDWAGNASASA
furin cleavage Z-score (7.5 min): 1.59
furin cleavage Z-score (15 min): -1.02 (inactive)
furin cleavage Z-score (30 min): 0.621 (inactive)

B2: HC2196 (peptide)
chain: CAEVGTSTWVAGNASASA
furin cleavage Z-score (7.5 min): 0.089 (inactive)
furin cleavage Z-score (15 min): 1.37
furin cleavage Z-score (30 min): 0.992 (inactive)

B3: HC2257 (peptide)
chain: CAEVVTSTWSAGNASASA
furin cleavage Z-score (7.5 min): 0.148 (inactive)
furin cleavage Z-score (15 min): -0.0297 (inactive)
furin cleavage Z-score (30 min): 0.967 (inactive)

B4: HC2532 (peptide)
chain: CASTPCSEHLAGNASASA
furin cleavage Z-score (7.5 min): 1.63
furin cleavage Z-score (15 min): 0.136 (inactive)
furin cleavage Z-score (30 min): -0.509 (inactive)

B5: HC1471 (peptide)
chain: CAVEFLVQAWAGNASASA
furin cleavage Z-score (7.5 min): -1.03 (inactive)
furin cleavage Z-score (15 min): -0.538 (inactive)
furin cleavage Z-score (30 min): 0.302 (inactive)

B6: HC1434 (peptide)
chain: CALEDNVTPIAGNASASA
furin cleavage Z-score (7.5 min): -0.871 (inactive)
furin cleavage Z-score (15 min): -0.336 (inactive)
furin cleavage Z-score (30 min): -2.15 (inactive)

B7: HC986 (peptide)
chain: CAADLEVVTSAGNASASA
furin cleavage Z-score (7.5 min): 0.0893 (inactive)
furin cleavage Z-score (15 min): -0.606 (inactive)
furin cleavage Z-score (30 min): -0.099 (inactive)

B8: FS-1617 (peptide)
chain: CATSSRSARKAGNASASA
furin cleavage Z-score (7.5 min): -0.831 (inactive)
furin cleavage Z-score (15 min): 2.68
furin cleavage Z-score (30 min): 0.36 (inactive)

B9: FS-1479 (peptide)
chain: CARPSRPWRDAGNASASA
furin cleavage Z-score (7.5 min): -0.109 (inactive)
furin cleavage Z-score (15 min): 1.22
furin cleavage Z-score (30 min): 0.811 (inactive)

B10: FS-2286 (peptide)
chain: CARPSRQIHKAGNASASA
furin cleavage Z-score (7.5 min): 1.18
furin cleavage Z-score (15 min): -0.223 (inactive)
furin cleavage Z-score (30 min): 1.59

B11: FS-630 (peptide)
chain: CATSSRRKRDAGNASASA
furin cleavage Z-score (7.5 min): 11 (active)
furin cleavage Z-score (15 min): 10.2 (active)
furin cleavage Z-score (30 min): 7.47 (active)

B12: FS-389 (peptide)
chain: CAYDSMKKRDAGNASASA
furin cleavage Z-score (7.5 min): 0.389 (inactive)
furin cleavage Z-score (15 min): 0.234 (inactive)
furin cleavage Z-score (30 min): 0.576 (inactive)

B13: FS-1565 (peptide)
chain: CARPSRVARDAGNASASA
furin cleavage Z-score (7.5 min): 13.5 (active)
furin cleavage Z-score (15 min): 13.3 (active)
furin cleavage Z-score (30 min): 9.92 (active)

B14: FS-1013 (peptide)
chain: CAIITRWKRDAGNASASA
furin cleavage Z-score (7.5 min): 11.5 (active)
furin cleavage Z-score (15 min): 11.3 (active)
furin cleavage Z-score (30 min): 8.16 (active)

B15: FS-885 (peptide)
chain: CATSNSLKRDAGNASASA
furin cleavage Z-score (7.5 min): -0.606 (inactive)
furin cleavage Z-score (15 min): 0.0826 (inactive)
furin cleavage Z-score (30 min): -0.0438 (inactive)

B16: HC1047 (peptide)
chain: CAQYLAGLSTAGNASASA
furin cleavage Z-score (7.5 min): -0.145 (inactive)
furin cleavage Z-score (15 min): 1
furin cleavage Z-score (30 min): 1.23

B17: FS-2559 (peptide)
chain: CARKKKAWIYAGNASASA
furin cleavage Z-score (7.5 min): 0.615 (inactive)
furin cleavage Z-score (15 min): -1.67 (inactive)
furin cleavage Z-score (30 min): -1.6 (inactive)

B18: HC2016 (peptide)
chain: CAVGCCSMSYAGNASASA
furin cleavage Z-score (7.5 min): -0.196 (inactive)
furin cleavage Z-score (15 min): -0.437 (inactive)
furin cleavage Z-score (30 min): 1.21

B19: TR4 (peptide)
chain: CAQSPRSFQKAGNASASA
furin cleavage Z-score (7.5 min): -0.296 (inactive)
furin cleavage Z-score (15 min): -2.07 (inactive)
furin cleavage Z-score (30 min): -0.29 (inactive)

B20: HC227 (peptide)
chain: CALMGYIPLVAGNASASA
furin cleavage Z-score (7.5 min): 0.341 (inactive)
furin cleavage Z-score (15 min): 2.34
furin cleavage Z-score (30 min): -0.327 (inactive)

B21: HC1704 (peptide)
chain: CAMEICSQHLAGNASASA
furin cleavage Z-score (7.5 min): 0.947 (inactive)
furin cleavage Z-score (15 min): 2.02
furin cleavage Z-score (30 min): 0.46 (inactive)

B22: FS-918 (peptide)
chain: CARRHRKKKRAGNASASA
furin cleavage Z-score (7.5 min): 0.00638 (inactive)
furin cleavage Z-score (15 min): 0.147 (inactive)
furin cleavage Z-score (30 min): 0.539 (inactive)

B23: FS-1074 (peptide)
chain: CARRHRRPRRAGNASASA
furin cleavage Z-score (7.5 min): 5.28 (active)
furin cleavage Z-score (15 min): 6.77 (active)
furin cleavage Z-score (30 min): 6.21 (active)

B24: FS-864 (peptide)
chain: CARRHRTYRWAGNASASA
furin cleavage Z-score (7.5 min): 7.43 (active)
furin cleavage Z-score (15 min): 9.85 (active)
furin cleavage Z-score (30 min): 11.3 (active)

B25: FS-185 (peptide)
chain: CARAERAARFAGNASASA
furin cleavage Z-score (7.5 min): 0.624 (inactive)
furin cleavage Z-score (15 min): 2.79
furin cleavage Z-score (30 min): 2.55

B26: FS-1059 (peptide)
chain: CARAERRPRRAGNASASA
furin cleavage Z-score (7.5 min): 8.38 (active)
furin cleavage Z-score (15 min): 9.79 (active)
furin cleavage Z-score (30 min): 8.17 (active)

B27: HC1405 (peptide)
chain: CAKEVKAAASAGNASASA
furin cleavage Z-score (7.5 min): 0.037 (inactive)
furin cleavage Z-score (15 min): -0.691 (inactive)
furin cleavage Z-score (30 min): 0.852 (inactive)

B28: HC1632 (peptide)
chain: CAKYLFNWAVAGNASASA
furin cleavage Z-score (7.5 min): -0.0484 (inactive)
furin cleavage Z-score (15 min): 0.619 (inactive)
furin cleavage Z-score (30 min): 0.965 (inactive)

B29: HC1143 (peptide)
chain: CASSECTTPCAGNASASA
furin cleavage Z-score (7.5 min): -0.401 (inactive)
furin cleavage Z-score (15 min): 1.52
furin cleavage Z-score (30 min): 0.461 (inactive)

B30: HC1998 (peptide)
chain: CATVCCSMSYAGNASASA
furin cleavage Z-score (7.5 min): 0.937 (inactive)
furin cleavage Z-score (15 min): 0.131 (inactive)
furin cleavage Z-score (30 min): 0.837 (inactive)

B31: HC1076 (peptide)
chain: CAGAGLAGAAAGNASASA
furin cleavage Z-score (7.5 min): -0.496 (inactive)
furin cleavage Z-score (15 min): -0.493 (inactive)
furin cleavage Z-score (30 min): -0.847 (inactive)

B32: FS-30 (peptide)
chain: CAHHSPLKRSAGNASASA
furin cleavage Z-score (7.5 min): -0.21 (inactive)
furin cleavage Z-score (15 min): 0.983 (inactive)
furin cleavage Z-score (30 min): 1.29

B33: FS-2853 (peptide)
chain: CATIKRSVISAGNASASA
furin cleavage Z-score (7.5 min): 0.545 (inactive)
furin cleavage Z-score (15 min): 0.855 (inactive)
furin cleavage Z-score (30 min): -1.24 (inactive)

B34: FS-97 (peptide)
chain: CATIKRLKRSAGNASASA
furin cleavage Z-score (7.5 min): 11.2 (active)
furin cleavage Z-score (15 min): 11.4 (active)
furin cleavage Z-score (30 min): 9.36 (active)

B35: FS-218 (peptide)
chain: CAAVARLKRSAGNASASA
furin cleavage Z-score (7.5 min): 12.9 (active)
furin cleavage Z-score (15 min): 11 (active)
furin cleavage Z-score (30 min): 9 (active)

B36: HC2331 (peptide)
chain: CAEDPCHRPSAGNASASA
furin cleavage Z-score (7.5 min): -1.74 (inactive)
furin cleavage Z-score (15 min): -0.655 (inactive)
furin cleavage Z-score (30 min): 0.261 (inactive)

B37: HC1116 (peptide)
chain: CAGAVQWMNRAGNASASA
furin cleavage Z-score (7.5 min): 0.142 (inactive)
furin cleavage Z-score (15 min): 1.71
furin cleavage Z-score (30 min): -0.148 (inactive)

B38: FS-1132 (peptide)
chain: CAKLNRKYRSAGNASASA
furin cleavage Z-score (7.5 min): 9.69 (active)
furin cleavage Z-score (15 min): 8.1 (active)
furin cleavage Z-score (30 min): 6.59 (active)

B39: FS-810 (peptide)
chain: CAKLNRRSRKAGNASASA
furin cleavage Z-score (7.5 min): 4.08 (active)
furin cleavage Z-score (15 min): 6.18 (active)
furin cleavage Z-score (30 min): 5.19 (active)

B40: FS-796 (peptide)
chain: CAHQRRKYRSAGNASASA
furin cleavage Z-score (7.5 min): 4.89 (active)
furin cleavage Z-score (15 min): 5.12 (active)
furin cleavage Z-score (30 min): 6.05 (active)

B41: HC1489 (peptide)
chain: CAEAIYQCCDAGNASASA
furin cleavage Z-score (7.5 min): 1.16
furin cleavage Z-score (15 min): 0.588 (inactive)
furin cleavage Z-score (30 min): 0.702 (inactive)

B42: HC473 (peptide)
chain: CATIFKIRMYAGNASASA
furin cleavage Z-score (7.5 min): -0.151 (inactive)
furin cleavage Z-score (15 min): 0.348 (inactive)
furin cleavage Z-score (30 min): -1.46 (inactive)

B43: FS-1657 (peptide)
chain: CASLCRYRRVAGNASASA
furin cleavage Z-score (7.5 min): 7.05 (active)
furin cleavage Z-score (15 min): 6.79 (active)
furin cleavage Z-score (30 min): 8.55 (active)

B44: FS-242 (peptide)
chain: CAGKFRYRRVAGNASASA
furin cleavage Z-score (7.5 min): 9.76 (active)
furin cleavage Z-score (15 min): 11.9 (active)
furin cleavage Z-score (30 min): 8.82 (active)
